An excerpt weighted towards active compounds, which were near 10% of everything screened.
ALDH1A1 inh = inhibitors of human aldehyde dehydrogenase 1A1. P00352. AID 1030. hit rate 7.3% among 220,000. Purified ALDH1A1, NADH fluorescence, propionaldehyde substrate. Potency, µM (series often up to 75.3 µM), without a hit: at the top dose activity, negative = inhibition, actives largely listed as inhibitors;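 further: potency means the concentration at half of the fitted maximal effect; plate controls were no enzyme wells and a reference inhibitor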
HPGD block = inhibitors of human 15-hydroxyprostaglandin dehydrogenase (HPGD); purified HPGD, NADH fluorescence kinetic, PGE2 substrate; hit rate 4.3% among 150,000; P15428; Potency, µM, inactives show at the highest dose activity change, negative = inhibition, most hits filed as inhibitors; further: potency means the concentration at half of the fitted maximal effect
Target sequence (P15428 whole entry, looked up): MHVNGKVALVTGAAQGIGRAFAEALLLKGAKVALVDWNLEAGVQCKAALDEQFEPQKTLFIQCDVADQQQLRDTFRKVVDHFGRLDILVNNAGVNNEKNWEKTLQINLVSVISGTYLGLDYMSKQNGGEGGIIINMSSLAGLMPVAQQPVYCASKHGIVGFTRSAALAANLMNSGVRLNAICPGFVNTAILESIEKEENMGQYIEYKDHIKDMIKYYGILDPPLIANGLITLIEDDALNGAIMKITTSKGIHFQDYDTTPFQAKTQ
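20 nM HPGD preincubated 15 min at room temperature with compound in 50 mM Tris-HCl pH 8, 0.01% Tween 20. Started with 1 mM NAD+ and 30 uM prostaglandin E2; NADH fluorescence (360/450 nm) read 5 times over 30-s intervals, last minus first.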
PNC assembly inh = perinucleolar compartment assembly inhibition | hit rate 3.1% among 140,000 | PC3M PTB-GFP, PNC prevalence imaging, 16 h; hits give low values | activity change (PNC), negative = inhibition, % at 10 µM;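 active means readout at or below -70, meaning at least 70% loss of cells showing the perinucleolar compartment, a nuclear body marking cancer cells; inconclusive means readout between -30 and a set limit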;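 further: plate controls were DMSO wells for no effect and camptothecin positive control wells for full effect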
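Compounds are pinned in duplicate onto adhered PC3M cells stably expressing GFP-tagged PTB and incubated 16 h at 37 C. Cells are then fixed, nuclei stained with Hoechst, and PNC-positive cells counted.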
LMNA splice mod = LMNA splicing modulation. HeLa LMNA splicing GFP/RFP minigene ratio, 48 h. Potency, µM (doses to about 46.1 µM), without a hit: top-dose ratio change, negative = inhibition, usual class: inhibitors. hit rate 0.01% among 200,000; active means well fitted inhibition curve with a large enough effect in the signal ratio, with a control signal flat, not every such curve was filed as active; inconclusive means small, poorly fitted or top-dose-only effect, or effect the other way, or a change in a side signal; the % refers to the signal ratio; further: potency means the concentration at half of the fitted maximal effect
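Read-out is the ratio of GFP to DsRed2 object intensity, acquired by 488 nm laser-scanning cytometry on HeLa lamin A-EGFP minigene reporter cells. Compound incubation 48 hrs at 37 °C in Opti-MEM with 2% FBS; DMSO 0.5% final.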
ALOX12 inhib = inhibitors of human 12-lipoxygenase (ALOX12); P18054; purified 12-hLO, xylenol orange hydroperoxide absorbance; Potency, µM (highest dose often 57.1 µM), for the others: at the highest dose activity change, negative = inhibition, most hits filed as inhibitors; hit rate 0.12% among 150,000; AID 1452; active means well fitted inhibition curve with a large enough effect; inconclusive means small, poorly fitted or top-dose-only effect; further: potency means the concentration at half of the fitted maximal effect; nearly all actives have a fitted effect of over 55% in size
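Hydroperoxide output read as Fe(III)-xylenol orange absorbance, 573-to-405 nm ratio, after 30 min reaction with 40 uM arachidonic acid. Enzyme: 150 nM purified human 12hLO, 15 min compound preincubation; 25 mM Hepes pH 7.0, room temperature.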
The depositor's hits bear a star; ? = inconclusive; . = no result shown; [ ] = dose if it differs, or a comment. Unless noted, the call rests on the fitted dose curve; in most records, active means well fitted inhibition curve with a large enough effect (not every such curve was filed as active); inconclusive means small, poorly fitted or top-dose-only effect, or another doubt; inactive means no such curve, though single readings can be large or run the other way. Unless noted, on the % scale 0 is the no-effect control and ±100 the full control effect.

SMILES	ALDH1A1 inh	HPGD block	PNC assembly inh	LMNA splice mod	ALOX12 inhib
COc1ccccc1CNC(=O)c1cccc(C)c1[N+](=O)[O-]	-1%	18µM*	-15	-8%	5%
Cn1c(=O)oc2cc(S(=O)(=O)CCC(=O)NCc3ccc(Cl)cc3)ccc21	.	.	.	-12%[46 µM]	.
O=C(O)CCCC(=O)N1CCN(c2cccc(Cl)c2)CC1	?	-25%	-99*	1%	-1%
COC(=O)C1CCN(C(=O)COc2cc3sc(C)nc3c3sccc23)CC1	11µM*	-2%	74	1%	0%
CCOC(=O)C1CCN(c2c(N3CCN(c4ccccc4OC)CC3)c(=O)c2=O)CC1	1%	?	-82*	-6%	2%
Cc1cc(C)c(NC(=O)Cn2ccn(-c3cccc(Cl)c3)c(=O)c2=O)c(C)c1	.	.	.	6%[46 µM]	.
COC(=O)C1=C(C(=O)OC)[C@@H]2N(C)c3ccccc3[C@@]23C[C@@H](CO)N(C(=O)c2ccco2)C3=N1	-2%[13.5 µM]	5%	.	-23%[9.22 µM]	0%[11.4 µM]
Cc1cc(C)cc(OCC(=O)Nc2ccc3c4c(cccc24)CC3)c1	0%	-12%	9	3%	-1%
COc1ccc(C2CC(=O)N3CN(c4ccccc4F)CSC3=C2C#N)cc1OC (stereo unspecified)	7.1µM*	?	16	12%	-19%
COC(=O)N/N=C/c1ccc(-c2cccc(Cl)c2)o1	-9%	?	9	-14%	-3%
CCOc1ccc2c(c1)nc(SCC(=O)c1ccc(Br)s1)n2C	18µM*	?	57	12%	?
COC(=O)c1ccccc1NC(=O)CSc1nc2ccsc2c(=O)n1CCC(C)C	.	.	.	3%[46 µM]	.
CCOP(=O)(c1ccccc1)c1nc(-c2ccc(F)cc2)oc1N1CCCCC1 (stereo unspecified)	-15%	-11%	-87*	3%	-8%
CCN(CC)S(=O)(=O)c1cccc(-c2nnc(SCC(=O)NCCC3=CCCCC3)n2N)c1	?	-2%	-17	?	-6%
COc1cccc(C(=O)Nc2nnc(S(=O)(=O)N3CCCc4ccccc43)s2)c1	.	.	.	9%[46 µM]	.
CCN1C(=O)c2cccc3c(S(=O)(=O)Nc4c(C)n(C)n(-c5ccccc5)c4=O)ccc1c23	14µM*	-10%	?	16%	1%
Cc1nc(NC(C)C)c2cnn(CCc3ccccc3)c2n1	4%	-1%	-7	-6%	2%
CCOC(=O)c1ccc(NC(=O)CC2SC(=NC)N(C)C2=O)cc1 (stereo unspecified)	13µM*	-9%	?	-4%	1%
O=C(c1ccco1)N1CCN(c2ncnc3scc(-c4ccccc4)c23)CC1	11µM*	-20%	46	6%	-3%
CCS(=O)(=O)c1ncc(N(Cc2cccc(F)c2)Cc2ccco2)c(C(=O)Nc2ccccc2Cl)n1	.	.	.	28%[46 µM]	.
CCC(=O)N1c2ccccc2CC1C(=O)NCc1cc(Br)ccc1OC (stereo unspecified)	.	.	.	14%[46 µM]	.
COc1cccc(-c2cc(C(F)(F)F)nc(NCc3ccco3)n2)c1	-1%	-29%	-100*	?	-9%
Nc1nc(SCC(=O)Nc2cc(S(=O)(=O)N3CCOCC3)ccc2Cl)n[nH]1	-6%	.	.	.	.
O=C(CN1CCN(c2ccccn2)CC1)Nc1cccc(C(F)(F)F)c1	9.5µM*	5%	26	?	-11%
COc1ccc2nc(SCC(=O)N3CC(=O)Nc4ccccc43)c(C#N)cc2c1	-15%	?	?	?	5%
SMILES	ALDH1A1 inh	HPGD block	PNC assembly inh	LMNA splice mod	ALOX12 inhib
COc1ccccc1OC(C)C(=O)Nc1ccc(-c2nc3ccccc3s2)cc1 (stereo unspecified)	.	.	.	12%[46 µM]	.
Cc1nn(C(=O)c2ccc(Br)cc2)c(C)c1S(=O)(=O)N1CCOCC1	.	.	.	14%[46 µM]	.
Cc1ccc(/C=C/C(=O)NCC2COc3ccccc3O2)o1 (stereo unspecified)	6.3µM*	.	.	.	.
O=C(CSc1nc2ccccc2nc1SCC(=O)N1CCCCC1)N1CCCCC1	10%	2.5µM*	-20	-2%	-10%
O=C(CN1C(=O)CCC1=O)Nc1ccc(Br)cc1	2.5µM*	-17%	9	-1%	5.6µM*
CCC(=O)Nc1c2c(nn1-c1ccc(F)cc1)CS(=O)C2 (stereo unspecified)	18%	-1%	-7	1%	-2%
Cc1occc1C(=O)NN1C(=O)C2C3CCC(O3)C2C1=O (stereo unspecified)	3%	-5%	-102*	6%	-2%
COc1ccc(-n2c(C)cc(C(=O)CCl)c2C)cc1	0.32µM*	.	.	.	.
Cc1cc(C)n(C(C[N+](=O)[O-])c2ccc(Cl)cc2)n1 (stereo unspecified)	?	7.9µM*	?	9%	-10%
CN(C)S(=O)(=O)c1ccc(Cl)c(NC(=O)CSc2nc3c(cc2C#N)C(=O)CC(C)(C)C3)c1	?	-16%	-109*	?	1%
Cc1cc(Cl)ccc1OCc1n[nH]c(=S)n1C1CCCCC1	?	5µM*	-10	-14%	?
CCc1ccc(NC(=O)Cn2c3[n+](c4c(F)c(F)ccc42)CCCCC3)cc1	10µM*	.	.	?	.
O=C(c1cccnc1)N1N=C(C2CCCCC2)CC1(O)C(F)(F)F (stereo unspecified)	13µM*	.	.	?	.
COc1cc(C(=O)NCc2ccc(-c3nc4ccccc4s3)cc2)cc(OC)c1OC	2%	-8%	?	-9%	1%
Cc1ccccc1NC(=S)NCc1cccn1C	-11%	-24%	2	-10%	-2%
CCSc1nc2c([nH]c3ccccc32)c(=O)n1CC	.	.	.	16%[46 µM]	.
O=C(O)[C@@H]1[C@@H]2O[C@H]([C@@H](Br)[C@H]2Br)[C@H]1C(=O)O	-2%[13.5 µM]	-16%	.	.	6%[11.4 µM]
COc1ccc(NC(=O)CSc2nnnn2C)c([N+](=O)[O-])c1	28µM*	.	.	.	.
Cc1ccc(/C=C/C(=O)N2CC(=O)Nc3ccccc32)o1	20µM*	.	.	.	.
Cc1ccccc1C(=O)NC(=S)Nc1ccccc1N1CCCC1	25µM*	.	.	?	.
COc1cc(-c2nc(S(=O)(=O)c3ccc(C)cc3)c(N(C)C)o2)cc(OC)c1OC	?	-11%	20	12%	2%
CCc1c(C)sc(NC(=O)c2cc(C)no2)c1C#N	13µM*	32µM*	33	-13%	1%
CS[C@@H](CC(=O)O)C(=O)O	-2%[13.5 µM]	-11%	.	.	3%[11.4 µM]
O=C(c1ccc(S(=O)(=O)Cc2ccccc2Cl)c([N+](=O)[O-])c1)N1CCN(c2ccccn2)CC1	18µM*	.	.	.	.
O=C(CNC(=O)c1ccccc1)OCC(=O)N1c2ccccc2Sc2ccccc21	-3%	-19%	11	0%	-1%
CCOc1ccc(C2=CC(c3cccc(Br)c3)n3c(nc4ccccc43)N2)cc1Cl (stereo unspecified)	.	.	.	-10%[46 µM]	.
COc1ccc(CCNC(=O)C2CCC(CNS(=O)(=O)c3ccccc3)CC2)cc1OC (stereo unspecified)	0.63µM*	.	.	.	.

High-throughput results from PubChem BioAssay.
